# Screening results as filed in PubChem BioAssay.
# Sfp PPTase inh – Sfp phosphopantetheinyl transferase inhibition | Q9F4F7 | Biochemical Sfp PPTase activity, qHTS | Potency, µM, for the others: largest response in the series, negative = inhibition, most hits filed as inhibitors | hit rate 3.5% among 310,000;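 also: the enzyme is Sfp with the accession as filed and its product quenches rhodamine fluorescence; 0% = enzyme reaction without inhibitor and -100% = no enzyme wells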
#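 Step 1, compound plus 15 nM Sfp-PPTase, 15 min, room temperature. Step 2, add rhodamine-CoA (5 uM) and BHQ-2-YbbR (12.5 uM). Step 3, read 525/598 nm fluorescence at 0 and 30 min.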
# Gal4-VP16 FLuc – Gal4-VP16 reporter inhibition counter-screen | hit rate 3.5% among 310,000 | AID 2546 | Potency, µM (highest dose often 53.6 µM), for the others: top-dose activity, negative = inhibition, actives largely listed as inhibitors | Drosophila S2 Gal4-VP16 UAS-luciferase, luminescence, 20 h;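 also: Gal4-VP16 expression switched on by copper sulfate through the metallothionein promoter; % is scaled to controls: 0 for no effect and ±100 for the full control effect; nearly all actives have a fitted effect of over 50% in size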
# RORgamma inh – inhibitors of mouse ROR gamma transcriptional activity. P51450. Drosophila S2 Gal4-RORgamma UAS-luciferase reporter, 20 h. Potency, µM (series often up to 53.6 µM), for the others: at the highest dose activity change, negative = inhibition, actives largely listed as inhibitors. hit rate 5.4% among 310,000; also: % is scaled to controls: 0 for no effect and ±100 for the full control effect; nearly all actives have a fitted effect of over 60% in size
#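 Drosophila S2 cells stably expressing Gal4-DBD/mouse RORγ fusion under metallothionein promoter plus UAS-luciferase; compound 1 h, then 700 uM CuSO4 induction for 20 h at ambient temperature; inhibition read as reduced luminescence.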
# Epigenetic derep – derepresses silenced GFP reporter in murine cells; murine LDR cells, GFP reporter derepression, 30 h; Potency, µM (top dose mostly 53.9 µM), for the others: top-dose GFP activation, usual class: activators; hit rate 0.2% among 280,000; AID 1865; also: % of control where 0% means no effect; nearly all actives have a fitted effect of over 60% in size
#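 In this reporter-derepression format, murine cells bearing a silenced integrated CMV-GFP locus incubate with test compound (30 h, 37 C), then are washed and imaged; fluorescent objects of 20–120 um count as induced cells.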
# PINK1 expr mod – PINK1 expression modulation; PINK1 immunofluorescence, high-content cytometry, 24 h; Potency, µM (titrated, usually from 76.6 µM), without a hit: at the top dose activation (PINK1 increase), usual class: activators; hit rate 0.2% among 410,000; AID 624263; active = well fitted activation curve with a large enough effect; inconclusive = small, poorly fitted or top-dose-only effect; cell line not stated here; also: % of control where 0% means no effect; nearly all actives have a fitted effect of over 65% in size
#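 Stable cell line treated 24 h with compounds at 5 concentrations (CCCP controls), then fixed and immunostained for PINK1 plus nuclear and cell stains; PINK1 immunofluorescence quantified by laser-scanning microplate cytometry.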
# ClpP mod – qHTS Assay for Activators of ClpP; ATP-dependent Clp protease proteolytic subunit (Bacillus subtilis (strain 168)), P80244; purified B. subtilis ClpP, FRET peptide cleavage, 20 min; Potency, µM (top dose mostly 57.5 µM), inactives show at the highest dose activity change, negative = active; hit rate 1.9% among 340,000; AID 651965, 2013; active = well fitted falling curve with a large enough effect; inconclusive = small, poorly fitted or top-dose-only effect; inactive = no such curve, though single readings can be large or run the other way; also: the source files actives as falling curves though it sought activators and does not explain the sign; nearly all actives have a fitted effect of over 65% in size
#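 Buffer: 100 mM Tris/HCl pH8, 100 mM KCl, 0.05% low protease BSA, 2.5% glycerol, 0.01% Tween-20. ClpP 10 microg/mL final; 20 min RT; delta FRET normalized to ADEP and DMSO controls.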
# * = called active by the depositor; u = inconclusive; x = not tested or not shown; ! = repeats disagree; [ ] = dose if it differs, or a comment. This is a sample that favours compounds with a hit; in the whole collection about 8.1% have one here. Unless noted, calls follow the shape of the dose curve; as a rule, active = well fitted curve in the direction sought with a large enough effect; inconclusive = small, poorly fitted or top-dose-only effect, or another doubt; inactive = no such curve, though single readings can be large; an effect the other way counts as inactive or inconclusive. Potency is read from the fitted curve at half-maximal effect.
SMILES,Sfp PPTase inh,Gal4-VP16 FLuc,RORgamma inh,Epigenetic derep,PINK1 expr mod,ClpP mod
COc1ccc(-c2cc3nc(-c4ccc(C)cc4)cc(C(F)(F)F)n3n2)cc1,x,x,x,-3.8%,-2.0%,-3.8%
NC(=O)COc1ccc2cc(-c3ccc(F)cc3)c(=O)oc2c1,1.6%,3.7%,17.7%,x,1.8%,x
Cc1nc([N+](=O)[O-])cn1CC(=O)c1ccc(Cl)cc1,5.5%,-7.4%,-3.4%,x,7.7%,-0.3%
Fc1ccc(/C=N/Nc2nnnn2-c2ccccc2)cc1,8.1%,u,11.2µM*,1.1%,3.1%,x
O=C(CSc1ccc(-c2ccncc2)nn1)c1ccc(Cl)cc1,11.3%,-12.4%[10 µM],15.7%,2.2%,4.9%,x
Cc1cc(=O)[nH]c(N/N=C/C=C/c2ccccc2)n1,-12.0%,-19.5%,12.6µM*,0.0%,-2.1%,x
CN=C1NN=C(c2cc(C)n(-c3c(C)n(C)n(-c4ccccc4)c3=O)c2C)CS1,50.1µM*,u,u,1.0%,-1.2%,x
C=CCN(CC=C)S(=O)(=O)c1ccc(NC(=S)NC(=O)Cc2ccc(OC)cc2)cc1,26.5%,u,7.08µM*,-1.1%,-3.8%[38.3 µM],-2.2%
CC(=O)Nc1sc(/C(C#N)=C\c2cccc(Cl)c2)nc1-c1ccc(C)cc1,u,5.3%,-9.0%,7.94µM*,1.8%,0.7%
Cn1cnc([N+](=O)[O-])c1SCC(O)CN1CCCCC1 (stereo not drawn),7.0%,12.0%,-0.6%,0.9%,-0.2%,0.9%
C=CCOc1ccc2c(CC)cc(=O)oc2c1C,3.4%,-9.0%,0.1%,0.0%,-1.5%,25.1µM*
O=C(CN1C(=O)S/C(=C\c2cccc(Cl)c2)C1=O)NC1C=CS(=O)(=O)C1 (stereo not drawn),6.0%,-0.8%,7.94µM*,x,1.9%,-16.5%
CCN(CC)CCOC(=O)c1ccc(NC(=O)CCCN2C(=O)/C(=C/c3cccs3)SC2=S)cc1,u,11.2µM*,22.4µM*,x,-3.9%,-3.3%
Cc1ccc(NC(=S)NNC(=S)NCc2ccccc2)cc1,56.2µM*,-10.2%,-24.2%,-1.0%,-0.7%,-2.1%
COc1cc(/C=C/c2ccc3cccc(O)c3n2)cc(Cl)c1OC,50.1µM*,4.47µM*,0.794µM*,x,16.7%,x
Fc1ccccc1NC(=S)N1CCN(C/C=C/c2ccccc2)CC1,-2.4%,u,u,-1.8%,-2.7%,-2.2%
O=C(CSc1nnc(-c2cc3ccccc3cc2O)n1Cc1ccco1)N1CCc2ccccc2C1,44.7µM*,13.4%,23.2%,-1.5%,-0.9%[38.3 µM],-6.4%
COc1ccc(NC(=O)CN2CCCN(S(=O)(=O)c3ccc(Br)cc3)CC2)c(OC)c1,x,x,x,-1.1%,0.7%,-3.1%
CC(=O)C1=C(c2ccccc2)NC(=O)NC1c1ccc(O)c(O)c1 (stereo not drawn),44.7µM*,3.1%,2.9%,-1.1%,2.3%,x
COc1ccc(/C=N/NC(=O)c2cc(-c3ccccc3)nc3ccccc23)c(C(=O)O)c1OC,27.7%,-1.5%,-12.5%,x,-2.2%,-2.3%
CCCCN(CC)CCNC(=O)Cn1cnc2sc(C)c(S(=O)(=O)N3CCN(c4ccccc4OC)CC3)c2c1=O,x,x,x,-0.9%,1.4%,-0.7%
COc1ccc2c(C)nc(Nc3nc(C)cc(C)n3)nc2c1,8.1%,1.26µM*,0.251µM*,-4.8%,1.9%[38.3 µM],u
Cc1ccc(NC(=O)NCc2ccc3c(c2)OCO3)cc1C,-0.3%,3.6%,-24.0%,-1.2%,9.0%,x
COc1ccc(C(=S)N2CCOCC2)cc1OC(=O)c1cccc([N+](=O)[O-])c1,19.6%,1.3%,-18.9%,-0.1%,1.1%,0.3%
COc1ccc(NC(=S)NCCCN2CCOCC2)cc1,6.4%,-7.8%,1.6%,1.1%,-1.4%,0.3%
Cc1cc(C)c(C#N)c(SCC(=O)Nc2cccc(S(=O)(=O)N3CCCC3)c2)n1,x,x,x,x,u,12.7%
COc1cc(CNc2ccccc2)c([N+](=O)[O-])cc1OC,44.7µM*,-6.4%,26.8%[1.91 µM],x,0.6%,-1.0%
